In PubChem BioAssay AID1159580 (chemical genetic matrix, 2015):
Several values for one entry are separate records, joined by “and”; a condition that tells them apart may be missing. Identical values can stand only once. Hit rate of the full screen: of about 5,500 compounds, about 2,000 (36%) were called active. Another 18% or so got no clear call; they are omitted. No stated cut-off is given here; in the data, active means normalized growth mostly below about 0.91 (no sharp cut-off); inconclusive means no clear call, values can overlap the other calls; inactive means mostly above about 0.92. Some of the results follow.

Assay: chemical genetic growth profiling, strain panel (AID 1159580);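 further: tested at 20 µM; growth read once vehicle control cultures reached saturation at 30 °C; 1 = growth at the plate median or of vehicle wells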
Details: growth OD

Measured: normalized growth

NNCCc1ccccc1
inactive: S. cerevisiae deletion strains, locus YJR066W, strain TOR1, stronger effect = lower value 0.945 | S. cerevisiae deletion strains, locus YJR075W, strain HOC1, stronger effect = lower value 0.986 | S. cerevisiae deletion strains, locus YKL009W, strain mrt4, stronger effect = lower value 0.995 | S. cerevisiae deletion strains, locus YKL068W, stronger effect = lower value 0.986 | S. cerevisiae deletion strains, locus YKL085W, strain MDH1 (second series), stronger effect = lower value 0.998 | S. cerevisiae deletion strains, locus YKL085W, strain MDH1, stronger effect = lower value 0.998 | S. cerevisiae deletion strains, locus YKL160W, strain elf1, stronger effect = lower value 1 | S. cerevisiae deletion strains, locus YKL190W, strain CNB1, stronger effect = lower value 0.966 | S. cerevisiae deletion strains, locus YKR001C, strain vps1, stronger effect = lower value 0.992 | S. cerevisiae deletion strains, locus YKR026C, strain gcn3, stronger effect = lower value 1.01 | S. cerevisiae deletion strains, locus YKR091W, strain srl3, stronger effect = lower value 1.01 | S. cerevisiae deletion strains, locus YLL001W, strain dnm1, stronger effect = lower value 1 | S. cerevisiae deletion strains, locus YLL026W, stronger effect = lower value 1 | S. cerevisiae deletion strains, locus YLL041C, strain sdh2, stronger effect = lower value 1 | S. cerevisiae deletion strains, locus YLR027C, strain aat2, stronger effect = lower value 1.01 | S. cerevisiae deletion strains, locus YLR039C, strain RIC1, stronger effect = lower value 0.897 | S. cerevisiae deletion strains, locus YLR058C, strain SHM2, stronger effect = lower value 0.974 | S. cerevisiae deletion strains, locus YLR102C, strain apc9, stronger effect = lower value 0.991 | S. cerevisiae deletion strains, locus YLR113W, strain HOG1, stronger effect = lower value 0.987 | S. cerevisiae deletion strains, locus YLR221C, strain rsa3, stronger effect = lower value 1.01 | S. cerevisiae deletion strains, locus YLR258W, strain gsy2, stronger effect = lower value 1.01 | S. cerevisiae deletion strains, locus YLR262C, strain YPT6 (second series), stronger effect = lower value 0.969 | S. cerevisiae deletion strains, locus YLR262C, strain YPT6, stronger effect = lower value 0.858 | S. cerevisiae deletion strains, locus YLR268W, strain sec22, stronger effect = lower value 1.05 | S. cerevisiae deletion strains, locus YLR320W, strain mms22, stronger effect = lower value 1.02 | S. cerevisiae deletion strains, locus YLR330W, strain CHS5, stronger effect = lower value 0.994 | S. cerevisiae deletion strains, locus YLR342W, strain FKS1 (second series), stronger effect = lower value 0.997 | S. cerevisiae deletion strains, locus YLR342W, strain FKS1, stronger effect = lower value 1.02 | S. cerevisiae deletion strains, locus YLR357W, strain rsc2, stronger effect = lower value 0.969 | S. cerevisiae deletion strains, locus YLR370C, strain arc18, stronger effect = lower value 1.01 | S. cerevisiae deletion strains, locus YLR371W, strain rom2, stronger effect = lower value 0.966 | S. cerevisiae deletion strains, locus YLR384C, strain iki3, stronger effect = lower value 1.01 | S. cerevisiae deletion strains, locus YLR418C, strain cdc73, stronger effect = lower value 0.965 | S. cerevisiae deletion strains, locus YML016C, strain PPZ1, stronger effect = lower value 0.989 | S. cerevisiae deletion strains, locus YML032C, strain rad52, stronger effect = lower value 0.996 | S. cerevisiae deletion strains, locus YML120C, strain ndi1, stronger effect = lower value 1.01 | S. cerevisiae deletion strains, locus YML124C, strain tub3, stronger effect = lower value 0.986 | S. cerevisiae deletion strains, locus YMR058W, strain fet3, stronger effect = lower value 1 | S. cerevisiae deletion strains, locus YMR078C, strain ctf18, stronger effect = lower value 0.969 | S. cerevisiae deletion strains, locus YMR125W, strain sto1, stronger effect = lower value 0.999 | S. cerevisiae deletion strains, locus YMR129W, stronger effect = lower value 1 | S. cerevisiae deletion strains, locus YMR205C, strain PFK2, stronger effect = lower value 1.02 | S. cerevisiae deletion strains, locus YMR223W, strain ubp8, stronger effect = lower value 0.95 | S. cerevisiae deletion strains, locus YMR231W, strain pep5, stronger effect = lower value 1.01 | S. cerevisiae deletion strains, locus YMR263W, strain SAP30, stronger effect = lower value 1 | S. cerevisiae deletion strains, locus YMR307W, strain GAS1, stronger effect = lower value 1 | S. cerevisiae deletion strains, locus YNL067W, strain RPL9B, stronger effect = lower value 0.981 | S. cerevisiae deletion strains, locus YNL071W, strain lat1, stronger effect = lower value 1.01 | S. cerevisiae deletion strains, locus YNL128W, strain TEP1, stronger effect = lower value 1.01 | S. cerevisiae deletion strains, locus YNL153C, strain GIM3, stronger effect = lower value 0.99 | S. cerevisiae deletion strains, locus YNL175C, strain NOP13, stronger effect = lower value 1 | S. cerevisiae deletion strains, locus YNL183C, strain NPR1, stronger effect = lower value 0.958 | S. cerevisiae deletion strains, locus YNL197C, strain WHI3, stronger effect = lower value 0.996 | S. cerevisiae deletion strains, locus YNL209W, strain ssb2, stronger effect = lower value 1 | S. cerevisiae deletion strains, locus YNL224C, strain SQS1, stronger effect = lower value 0.99 | S. cerevisiae deletion strains, locus YNL233W, strain BNI4, stronger effect = lower value 0.999 | S. cerevisiae deletion strains, locus YNL248C, strain rpa49, stronger effect = lower value 1.02 | S. cerevisiae deletion strains, locus YNL250W, strain rad50, stronger effect = lower value 0.983 | S. cerevisiae deletion strains, locus YNL271C, strain bni1, stronger effect = lower value 0.994 | S. cerevisiae deletion strains, locus YNL298W, strain CLA4, stronger effect = lower value 0.997 | S. cerevisiae deletion strains, locus YNL307C, strain MCK1, stronger effect = lower value 0.987 | S. cerevisiae deletion strains, locus YNL322C, strain KRE1 (second series), stronger effect = lower value 1.02 | S. cerevisiae deletion strains, locus YNL322C, strain KRE1, stronger effect = lower value 0.988 and 0.996 | S. cerevisiae deletion strains, locus YNR049C, strain mso1, stronger effect = lower value 1.01 | S. cerevisiae deletion strains, locus YNR052C, strain pop2, stronger effect = lower value 0.991 | S. cerevisiae deletion strains, locus YOL006C, strain TOP1, stronger effect = lower value 0.983 | S. cerevisiae deletion strains, locus YOL012C, strain htz1 0.89 | S. cerevisiae deletion strains, locus YOL147C, strain pex11, stronger effect = lower value 0.986 | S. cerevisiae deletion strains, locus YOR001W, strain rrp6, stronger effect = lower value 1.01 | S. cerevisiae deletion strains, locus YOR061W, strain CKA2, stronger effect = lower value 0.964 | S. cerevisiae deletion strains, locus YOR069W, strain VPS5, stronger effect = lower value 0.993 | S. cerevisiae deletion strains, locus YOR070C, strain gyp1, stronger effect = lower value 1 | S. cerevisiae deletion strains, locus YOR080W, strain dia2, stronger effect = lower value 1.01 | S. cerevisiae deletion strains, locus YOR083W, strain WHI5 (second series), stronger effect = lower value 1 | S. cerevisiae deletion strains, locus YOR083W, strain WHI5, stronger effect = lower value 0.988 | S. cerevisiae deletion strains, locus YOR106W, strain vam3, stronger effect = lower value 1.02 | S. cerevisiae deletion strains, locus YOR136W, strain idh2, stronger effect = lower value 0.973 | S. cerevisiae deletion strains, locus YOR144C, strain elg1, stronger effect = lower value 0.987 | S. cerevisiae deletion strains, locus YOR184W, strain ser1, stronger effect = lower value 0.981 | S. cerevisiae deletion strains, locus YOR231W, strain MKK1, stronger effect = lower value 0.982 | S. cerevisiae deletion strains, locus YOR265W, strain rbl2, stronger effect = lower value 1 | S. cerevisiae deletion strains, locus YOR270C, strain vph1, stronger effect = lower value 1.11 | S. cerevisiae deletion strains, locus YOR290C, strain snf2, stronger effect = lower value 1 | S. cerevisiae deletion strains, locus YOR316C, strain cot1, stronger effect = lower value 0.984 | S. cerevisiae deletion strains, locus YPL051W, strain arl3, stronger effect = lower value 1.01 | S. cerevisiae deletion strains, locus YPL078C, strain atp4, stronger effect = lower value 1 | S. cerevisiae deletion strains, locus YPL106C, strain sse1, stronger effect = lower value 0.977 | S. cerevisiae deletion strains, locus YPL240C, strain hsp82, stronger effect = lower value 1 | S. cerevisiae deletion strains, locus YPL241C, strain CIN2, stronger effect = lower value 0.994 | S. cerevisiae deletion strains, locus YPL256C, strain CLN2, stronger effect = lower value 0.958 | S. cerevisiae deletion strains, locus YPR119W, strain clb2, stronger effect = lower value 0.981 | S. cerevisiae deletion strains, locus YPR141C, strain kar3, stronger effect = lower value 0.968 | S. cerevisiae deletion strains, locus YPR163C, strain tif3, stronger effect = lower value 0.989 | S. cerevisiae deletion strains, locus YPR167C, strain met16, stronger effect = lower value 0.985 | S. cerevisiae deletion strains, strain wtn01, stronger effect = lower value 0.992 | S. cerevisiae strains, strain wild type, stronger effect = lower value 0.981
